Assay results: PubChem BioAssay AID1224855 (National Center for Advancing Translational Sciences (NCATS), 2016)
Results filed as inconclusive are left out. The source made the active and inactive calls. Calls come from the whole dose curve; as a rule, active = well fitted inhibition curve with a large enough effect; inconclusive = small, poorly fitted or top-dose-only effect; inactive = no such curve, though single readings can be large or run the other way.

Experiment: Confirmation assay for measurement of the activity of small molecule inhibitors on Zika virus induced Caspase-3 activity in human iPSC derived neural progenitor cells (hNPCs)
Settings: hNPC ZIKV-induced caspase-3/7, Caspase-Glo luminescence, 6 h; series mostly up to 46.1 µM
Excerpt: National Center for Advancing Translational Sciences [NCATS] Johns Hopkins University School of Medicine Florida State University Assay Overview: Increase in the Caspase-3 activity indicates an activation of apoptosis cell death pathway caused by Zika virus infection in certain types of neuronal cells including human neural progenitor cells (hNPCs), astrocytes, and astrocytoma cell line (SNB-19). This cell-based caspase-3 activity assay measures the increased caspase-3 activity in the human iPSC derived neural progenitor cells (hNPCs) after a 6-hour Zika virus infection with a luminescence readout. A decrease in the luminescence signal in this assay by small molecule treatment indicates an inhibitory effect of that small molecule on the Zika virus induced caspase-3 activity that may correlate with its effect on reduction of Zika virus caused cell death.
Assay Protocol Summary: The medium for hNPCs consists of DMEM/F12, N2 supplement (ThermoFisher, Cat.# 17502048), NEAA (ThermoFisher, Cat. # 11140050), 2 ug/ml heparin, 2 uM cyclopamine, and B27 (ThermoFisher, Cat. # 17504044). A Caspase-Glo 3/7 assay kit (catalog number G8092; Promega, Madison, WI) was used to detect caspase-3 activity induced by Zika virus infection in human cells. The reagent mixture was reconstituted as described in the protocol from the manufacturer. Polystyrene tissue culture treated and PDL coated white plates were obtained from Greiner Bio-One (Monroe, NC). Cells were seeded in 384- or 1536-well assay plates and cultured at 37 C with 5% CO2 for 16 to 20 hours. The typical cell seeding density in the 1536-well plate assay is 350 cells/well in 3 ul medium for hNPCs in tissue culture treated plates. Compounds were added to cells and incubated for one hour before addition of ZIKV solution to cells (2 FFU/cell). After incubation at 37 C with 5% CO2 for 6 hours, the reagent mixture of Caspase-Glo 3/7 assay kit was added to each well, followed by incubation at room temperature for 30 minutes. The luminescence intensity of the assay plates was measured using a ViewLux plate reader (PerkinElmer). Data were normalized by using the cell-containing wells without ZIKV as a negative control (0% induction of caspase 3/7 activity) and wells containing ZIKV infected cells (Caspase-3 activity induced) as a positive control (100% induction of caspase 3 activity). The percentage inhibitions of the increased Caspase-3 activity by small molecule inhibitors were then calculated.

Structure (SMILES)	Potency
CN(C)c1ccc(N=NS(=O)(=O)O)cc1	inactive
O=C1c2ccccc2-[n+]2ccc3c([nH]c4ccccc43)c21	9.75 µM (active)
COc1cc2nc(-c3ccc(N4CCN(C)CC4)cc3)nc(NCCN3CCOCC3)c2cc1OC	inactive
Oc1ccc(/C=C/c2cc(O)cc(O)c2)cc1	6.15 µM (active)
COc1cccc(-c2cc(=O)c3ccccc3o2)c1N	4.89 µM (active)
COc1cc2nc(N3CCN(C(=O)C4CCCO4)CC3)nc(N)c2cc1OC (stereo not given)	9.75 µM (active)
Nc1ccc2c(c1)CN1C(=O)c3ccccc3C1=N2	1.9 µM (active)
O=C(O)c1cccc(-c2noc(-c3ccccc3F)n2)c1	1.73 µM (active)
CC(O)=C(C#N)C(=O)Nc1ccc(C(F)(F)F)cc1	0.774 µM (active)
CC(C)(C)OC(=O)CN(Cc1ccc(Cl)cc1)Cc1ccc([N+](=O)[O-])s1	inactive
CC1(C)Cc2c(sc(NC(=S)NC(=O)c3ccccc3)c2C(=O)O)CO1	inactive
C[C@H](NC(=O)C(=O)Nc1ccccc1C(C)(C)C)C(=O)N[C@@H](CC(=O)O)C(=O)COc1c(F)c(F)cc(F)c1F	0.245 µM (active)
Cc1cc(O)c2c(c1)C(=O)c1cc(O)cc(O)c1C2=O	1.95 µM (active)
COc1ccc(C=CC(=O)Nc2ccccc2C(=O)O)cc1OC	17.3 µM (active)
CC(=O)Nc1ccc([C@H](C)C(=O)Nc2ncc(C(C)C)s2)cc1	17.3 µM (active)
COc1ccc(-c2cc(=O)c3c(O)cc(O)cc3o2)cc1O	9.75 µM (active)
CCN1/C(=C/C=C/c2sc3ccccc3[n+]2CC)Sc2ccccc21	inactive
CCCCCCCC/C=C/C(=O)O	inactive
Oc1cc(O)cc(/C=C/c2ccc(O)c(O)c2)c1	4.89 µM (active)
Cc1c(C(=O)O)c(O)cc2c1C(=O)c1c(O)c([C@@H]3O[C@H](CO)[C@@H](O)[C@H](O)[C@H]3O)c(O)c(O)c1C2=O	inactive

Structure (SMILES)	Potency
CCN1CCC(n2cc(CNc3cc(Cl)c4ncc(C#N)c(Nc5ccc(F)c(Cl)c5)c4c3)nn2)CC1	inactive
CC(C)Oc1ccc2c(=O)c(-c3ccccc3)coc2c1	6.15 µM (active)
COc1cccc(-c2ccc(NC(=O)C3=C(C(=O)O)CCC3)c(F)c2)c1	2.45 µM (active)
Nc1ccc(-c2ccc3ccccc3n2)cc1	3.88 µM (active)
O=C(Nc1ncc([N+](=O)[O-])s1)c1cccs1	1.23 µM (active)
COc1ccnc2c1CCCCC2S(=O)c1nc2ccccc2[nH]1 (stereo not given)	inactive
Nc1ccc(N=Nc2ccccc2)c(N)n1	15.5 µM (active)
N#C/C(=C\c1ccc(O)c(O)c1)C(=O)Nc1ccccc1	15.5 µM (active)
O=S(=O)(O)CCSSCCS(=O)(=O)O	inactive
O=C(C=CC=Cc1ccc2c(c1)OCO2)N1CCCCC1	13.8 µM (active)
O[C@@H](COc1cccc2ncccc12)CN1CCN(C2c3ccccc3[C@@H]3[C@H](c4ccccc42)C3(F)F)CC1 (stereo not given in full)	inactive
C=CCCCCCCCCC(=O)O	inactive
O=C(Nc1cc2cc[nH]c2cn1)c1ccccc1	3.46 µM (active)
C/C(=N\O)c1ccc(OCC(=O)N2CCCCC2)cc1	7.74 µM (active)
COCCn1c2c([n+](Cc3cnccn3)c1C)C(=O)c1ccccc1C2=O	6.15 µM (active)
CN1CC(=O)N/C1=N/C(=O)Nc1cccc(Cl)c1	4.35 µM (active)
NC1CCC(Nc2nc(Nc3ccc(C(=O)N4CCCCC4)cc3)c3ncn(-c4cccc(F)c4)c3n2)CC1 (stereo not given)	inactive
O=c1oc2cc(O)ccc2s1	inactive
O=C(O)[C@H](CC(=O)N1C[C@@H]2CCCC[C@H]2C1)Cc1ccccc1	inactive
CC(C)(C)COc1ccc(-n2cc(C(=O)O)cn2)cc1C#N	22.4 µM (active)
